In test [1] the test system is Zika virus NS2B-NS3 protease. The experiment in a line: Primary screen GU AMC qHTS for Zika virus inhibitors (AID 1347154).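 Also: 0% = no-inhibitor control and -100% = no-enzyme control; nearly all actives have a fitted effect of over 70% in size.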 In short, it runs like this: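 Unlinked Zika NS2B hydrophilic domain/NS3 protease domain noncovalent complex (25 nM final) in 10 mM Tris-HCl pH 8.0, 0.01% Tween 20, with AMC peptide substrate. Fluorescence (ex 340, em 450 nm) change over 15 min, room temperature; percent inhibition fitted to 4-parameter Hill equation.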
In general terms: Quantitative high-throughput screening tests each substance at several concentrations.

Test [2] is described as follows: Primary qHTS for small molecule stabilizers of the endoplasmic reticulum resident proteome: Secreted ER Calcium Modulated Protein (SERCaMP) assay (AID 1508630). Also: % is scaled to controls: 0 for no effect and ±100 for the full control effect. In short, it runs like this: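 The SH-SY5Y reporter protocol was run at 3 concentrations up to 38.3 uM (primary) or 11 concentrations (follow-up): 16 h compound, 100 nM thapsigargin for 4 h, then extracellular luciferase luminescence.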

The nature of test [3]: Cell Viability qHTS for small molecule stabilizers of the endoplasmic reticulum resident proteome (AID 1508629).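 Also: human SH-SY5Y neuroblastoma cells carrying the GLuc-SERCaMP reporter; compound exposure about 46 h in total before the viability read; % is scaled to controls: 0 for no effect and ±100 for the full control effect.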 The conditions noted are these: cell viability counter-screen, 100 nM thapsigargin for final 4 h.
In test [4] the target is Glucocorticoid receptor (Homo sapiens) (UniProt P04150). The experiment in a line: GR-GFP Redistribution (AID 450;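 active = compounds whose dose series gives a full or clear partial fitted curve of increased nuclear translocation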; also: potency is read from the fitted curve at half-maximal effect). The conditions noted are these: U2OS GR-GFP nuclear translocation, laser cytometry, 2 h.
Chain of Glucocorticoid receptor (Homo sapiens) (P04150 whole entry, looked up): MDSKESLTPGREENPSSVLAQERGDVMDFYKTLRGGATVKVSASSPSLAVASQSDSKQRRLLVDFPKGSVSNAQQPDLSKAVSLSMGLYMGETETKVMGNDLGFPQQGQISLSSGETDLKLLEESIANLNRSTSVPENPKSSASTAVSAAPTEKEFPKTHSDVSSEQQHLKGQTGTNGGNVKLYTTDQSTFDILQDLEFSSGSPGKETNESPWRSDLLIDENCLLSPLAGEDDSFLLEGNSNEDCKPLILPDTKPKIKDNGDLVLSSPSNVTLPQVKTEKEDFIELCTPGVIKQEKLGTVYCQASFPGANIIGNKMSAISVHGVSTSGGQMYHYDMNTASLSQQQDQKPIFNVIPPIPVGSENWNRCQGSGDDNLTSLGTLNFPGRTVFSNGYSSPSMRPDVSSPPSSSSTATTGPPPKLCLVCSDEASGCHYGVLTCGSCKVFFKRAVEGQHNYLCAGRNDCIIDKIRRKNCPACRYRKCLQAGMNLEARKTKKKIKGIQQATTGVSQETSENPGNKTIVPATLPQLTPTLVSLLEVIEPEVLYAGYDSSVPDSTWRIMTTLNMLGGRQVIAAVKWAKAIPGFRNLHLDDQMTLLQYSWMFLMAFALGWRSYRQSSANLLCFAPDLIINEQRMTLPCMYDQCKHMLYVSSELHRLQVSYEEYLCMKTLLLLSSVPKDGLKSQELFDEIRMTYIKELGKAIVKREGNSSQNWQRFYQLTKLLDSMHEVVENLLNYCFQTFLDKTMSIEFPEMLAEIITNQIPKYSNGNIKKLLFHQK
The target is the same in test [5]. The experiment in a line: GR-EFC Redistribution (AID 451; calls by dose curve; also: potency is read from the fitted curve at half-maximal effect). Conditions: CHO-K1 GR-EFC translocation, beta-gal luminescence, 2 h. The method, boiled down:
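CHO-K1 cells stably expressing nuclear-localized β-gal enzyme acceptor and GR fused C-terminally to the enzyme donor fragment; ligand-driven nuclear translocation restores β-gal by complementation. Compounds titrated up to 46 uM final, 2 h at 37 °C; luminescence read.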

For test [6], the target named is Mitogen-activated protein kinase 10 (Mus musculus) (UniProt Q61831). Kind of test: JNK3 AlphaScreen Assay (AID 530; active = well fitted curve in either direction with a large enough effect, not every such curve was filed as active;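 also: kinase came from lysate of stimulated human HepG2 cells; signal reports phosphorylation of biotinylated GST-cJun 1-79 at Ser73 with 10 µM ATP; % is scaled to controls: 0 for no effect and ±100 for the full control effect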). In short, it runs like this:
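Phosphorylation of biotinylated GST-cJun(1-79) at Ser73 is measured by AlphaScreen proximity luminescence. Enzyme is JNK3 in HepG2 lysates activated with interleukin-1beta and tumor necrosis factor alpha; ATP is 10 uM final.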
A general note: Alpha assays give light when donor and acceptor beads are brought close together.

Test [7] concerns the target Cytochrome P450 2D6 (Homo sapiens) (UniProt P10635). The experiment in a line: qHTS Assay for Inhibitors and Substrates of Cytochrome P450 2D6 (AID 891). Also: potency is read from the fitted curve at half-maximal effect; nearly all actives have a fitted effect of over 60% in size. The method, boiled down:
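Luminescent read-out of luciferin formed by 5 nM human CYP2D6 demethylating 30 uM Luciferin-ME EGE (Km level) over 60 min at room temperature after NADPH regeneration addition. Data normalized to full inhibition by 1.43 uM quinidine.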

Test [8] deals with Cytochrome P450 2C19 (Homo sapiens) (UniProt P33261). The experiment in a line: qHTS Assay for Inhibitors and Substrates of Cytochrome P450 2C19 (AID 899). Also: potency is read from the fitted curve at half-maximal effect; nearly all actives have a fitted effect of over 60% in size. In short, it runs like this:
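Human CYP2C19 (5nM) with Luciferin-H EGE at 10uM (its KM) in 50mM KPO4 was preincubated with compound for 10 min at 37C. NADPH regeneration started a 60 min 37C reaction. Luciferin was read by luminescence, normalized to 57uM ketoconazole.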

Test [9] in a line: qHTS Assay for Lipid Storage Modulators (AID 1519; calls by dose curve; as to activity change, negative = inhibition: % is scaled to controls: 0 for no effect and ±100 for the full control effect). Conditions: Drosophila S3 cells, BODIPY lipid droplet/cell ratio, laser cytometry, cells loaded with oleic acid. The method, boiled down: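 Cells seeded at 5,000 per well were treated with compounds over a concentration series and loaded with oleic acid (400 uM, as added). Lipid droplet fluorescence (488 nm excitation, 500-530 nm channel) was read by laser-scanning cytometry and normalized to 20 uM Triacsin C.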

Test [10] concerns the target Ubiquitin carboxyl-terminal hydrolase 1 (Homo sapiens) (UniProt O94782). The experiment in a line: Inhibitors of USP1/UAF1: Pilot qHTS (AID 504865).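 Also: rhodamine fluorescence freed from ubiquitin-rhodamine substrate followed over time; top concentration of the series differs between compounds; % is scaled to controls: 0 for no effect and ±100 for the full control effect; nearly all actives have a fitted effect of over 35% in size.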 In short, it runs like this: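 In 50mM HEPES pH 7.8 containing 0.5mM EDTA, 1mM TCEP, 0.1 mg/ml BSA and 0.01% Tween-20, 1nM USP1/UAF1 is exposed to compound for 15 min, then Ub-Rho (150nM final) is added and fluorescence is read over time.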

Test [11] has as its target DNA dC->dU-editing enzyme APOBEC-3G (Homo sapiens) (UniProt Q9HC16). The experiment in a line: qHTS for inhibitors of Vif-A3G interactions: Validation (AID 588379). Also: 0% is about no effect. In short, it runs like this:
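Yellow fluorescence (Ex 488, Em 500-530) of Vif-coexpressing HeLa A3G-eYFP cells, scanned by Acumen cytometer, reports blocked A3G degradation. Cells plated at 700/well overnight at 37 deg C before compound addition, then a further overnight compound incubation at 37 deg C.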

Test [12] has as its target Cytochrome P450 3A4 (Homo sapiens) (UniProt P08684). The experiment in a line: qHTS Assay for Inhibitors and Substrates of Cytochrome P450 3A4 (AID 884). Also: % is scaled to controls: 0 for no effect and ±100 for the full control effect; nearly all actives have a fitted effect of over 50% in size. The method, boiled down: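 Luminescent readout of luciferin produced by CYP3A4 (20 nM) dealkylation of Luciferin-PPXE, 25 uM (its KM). NADPH-driven reaction ran 60 min at RT after 10 min compound preincubation; data scaled to 57 uM ketoconazole as 100% inhibition.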

Inconclusive results are not listed. Calls of active or inactive are those of the source. Unless noted, calls follow the shape of the dose curve; as a rule, active = well fitted curve in the direction sought with a large enough effect; inconclusive = small, poorly fitted or top-dose-only effect, or another doubt; inactive = no such curve, though single readings can be large; an effect the other way counts as inactive or inconclusive.

Chain of DNA dC->dU-editing enzyme APOBEC-3G (Homo sapiens) (Q9HC16 whole entry, looked up): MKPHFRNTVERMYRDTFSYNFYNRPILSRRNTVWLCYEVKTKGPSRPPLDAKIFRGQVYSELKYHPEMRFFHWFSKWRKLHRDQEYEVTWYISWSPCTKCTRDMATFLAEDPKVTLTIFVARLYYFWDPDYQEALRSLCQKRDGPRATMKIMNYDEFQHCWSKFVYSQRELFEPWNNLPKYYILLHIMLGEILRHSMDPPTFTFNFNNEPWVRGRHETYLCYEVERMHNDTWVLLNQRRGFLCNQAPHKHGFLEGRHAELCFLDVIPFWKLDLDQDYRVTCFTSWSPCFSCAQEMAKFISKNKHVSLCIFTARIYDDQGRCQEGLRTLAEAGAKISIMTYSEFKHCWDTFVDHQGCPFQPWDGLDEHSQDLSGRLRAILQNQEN
Chain of Cytochrome P450 2D6 (Homo sapiens) (P10635 whole entry, looked up): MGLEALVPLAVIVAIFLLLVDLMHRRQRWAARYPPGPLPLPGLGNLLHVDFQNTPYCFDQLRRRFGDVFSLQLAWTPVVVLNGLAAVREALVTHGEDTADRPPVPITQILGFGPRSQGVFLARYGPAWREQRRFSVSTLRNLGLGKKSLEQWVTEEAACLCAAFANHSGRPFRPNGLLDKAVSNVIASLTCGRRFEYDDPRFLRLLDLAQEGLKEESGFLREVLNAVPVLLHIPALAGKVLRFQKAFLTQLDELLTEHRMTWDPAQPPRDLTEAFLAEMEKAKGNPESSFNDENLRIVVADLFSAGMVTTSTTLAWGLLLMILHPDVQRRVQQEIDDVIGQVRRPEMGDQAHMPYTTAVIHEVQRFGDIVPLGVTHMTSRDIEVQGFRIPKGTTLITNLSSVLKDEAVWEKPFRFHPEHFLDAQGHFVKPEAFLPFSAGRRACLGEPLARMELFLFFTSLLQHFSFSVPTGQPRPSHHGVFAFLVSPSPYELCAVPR
Chain of Cytochrome P450 2C19 (Homo sapiens) (P33261 whole entry, looked up): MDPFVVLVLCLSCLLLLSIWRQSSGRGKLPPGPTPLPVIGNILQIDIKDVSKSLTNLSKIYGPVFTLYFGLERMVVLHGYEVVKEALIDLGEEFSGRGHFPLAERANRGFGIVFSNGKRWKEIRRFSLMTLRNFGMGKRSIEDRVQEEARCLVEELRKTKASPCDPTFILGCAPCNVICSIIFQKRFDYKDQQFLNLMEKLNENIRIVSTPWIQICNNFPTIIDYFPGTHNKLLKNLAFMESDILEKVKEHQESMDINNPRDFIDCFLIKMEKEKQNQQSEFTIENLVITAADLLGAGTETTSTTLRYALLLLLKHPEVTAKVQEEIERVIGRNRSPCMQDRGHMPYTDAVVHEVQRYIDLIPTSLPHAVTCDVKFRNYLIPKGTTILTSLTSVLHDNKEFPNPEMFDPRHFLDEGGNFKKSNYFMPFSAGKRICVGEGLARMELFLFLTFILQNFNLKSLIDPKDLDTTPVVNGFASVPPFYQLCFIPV
Chain of Ubiquitin carboxyl-terminal hydrolase 1 (Homo sapiens) (O94782 whole entry, looked up): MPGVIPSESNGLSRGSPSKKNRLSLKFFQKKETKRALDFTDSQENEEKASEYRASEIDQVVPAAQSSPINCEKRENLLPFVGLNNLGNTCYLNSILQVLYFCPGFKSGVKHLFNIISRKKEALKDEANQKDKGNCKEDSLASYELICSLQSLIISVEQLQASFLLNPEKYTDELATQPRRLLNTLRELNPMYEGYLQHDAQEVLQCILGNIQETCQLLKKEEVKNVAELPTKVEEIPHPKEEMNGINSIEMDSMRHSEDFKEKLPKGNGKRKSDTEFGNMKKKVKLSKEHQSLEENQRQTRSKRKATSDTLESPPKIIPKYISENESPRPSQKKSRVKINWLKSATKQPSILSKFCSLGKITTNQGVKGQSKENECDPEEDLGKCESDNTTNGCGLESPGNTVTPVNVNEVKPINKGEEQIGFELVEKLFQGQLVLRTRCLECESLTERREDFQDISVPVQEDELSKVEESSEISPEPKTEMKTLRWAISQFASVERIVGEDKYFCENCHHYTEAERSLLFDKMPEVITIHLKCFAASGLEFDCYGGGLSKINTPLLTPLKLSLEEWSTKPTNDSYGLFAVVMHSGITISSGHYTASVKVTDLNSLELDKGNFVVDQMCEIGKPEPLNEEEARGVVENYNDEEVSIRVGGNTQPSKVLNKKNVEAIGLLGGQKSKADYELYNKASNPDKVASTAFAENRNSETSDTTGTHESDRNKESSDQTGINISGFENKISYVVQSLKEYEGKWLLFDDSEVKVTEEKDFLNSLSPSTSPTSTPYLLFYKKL
Chain of Cytochrome P450 3A4 (Homo sapiens) (P08684 whole entry, looked up): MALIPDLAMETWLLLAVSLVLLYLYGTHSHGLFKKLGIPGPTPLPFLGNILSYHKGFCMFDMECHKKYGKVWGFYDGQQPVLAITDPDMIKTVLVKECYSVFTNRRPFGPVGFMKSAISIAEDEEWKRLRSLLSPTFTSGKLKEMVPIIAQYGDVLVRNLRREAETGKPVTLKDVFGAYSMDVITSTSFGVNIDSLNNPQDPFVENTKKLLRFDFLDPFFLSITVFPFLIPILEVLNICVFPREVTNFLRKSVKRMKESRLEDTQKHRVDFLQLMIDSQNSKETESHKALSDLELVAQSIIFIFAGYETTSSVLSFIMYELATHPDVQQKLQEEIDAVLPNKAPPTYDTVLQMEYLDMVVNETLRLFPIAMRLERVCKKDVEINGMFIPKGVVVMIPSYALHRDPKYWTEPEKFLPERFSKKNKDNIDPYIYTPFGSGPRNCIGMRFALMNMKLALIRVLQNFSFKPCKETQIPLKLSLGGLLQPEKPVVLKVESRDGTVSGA

In the case of `C[C@@H]1O[C@H](C[N+](C)(C)C)C[C@@H]1O`, the Potency result in test [1] and in test [2] was “inactive” in each case.
In the case of `O=C(O)/C=C/CO`, the Potency result in test [1] and in test [2] was “inactive” each time.
Take `COc1ccc2[nH]cc(CCNCc3ccc(Br)cc3)c2c1`: the Potency entry in test [1] and in test [2] was “inactive” throughout.
In the case of `CC(=O)C1CCC2C3CCC4CC(C)(O)CCC4(C)C3CCC12C` (configuration not stated), the Potency entry in [1] and in [2] was “inactive” each time.
Take `CC(C)=CCCN1CCC(NC(=O)C(O)(c2ccccc2)C2CCCC2)CC1` (configuration not stated): the Potency result in test [1] was “inactive”. The max response in test [3] is 3.9% (inactive).
For the compound `COc1ccc(C(=O)O[C@H]2CC[C@@]3(C)C4CCC5[C@]6(O)C[C@H](O)[C@@]7(O)C(CN8C[C@@H](C)CC[C@H]8[C@@]7(C)O)[C@]6(O)C[C@@]53O[C@@]42O)cc1OC` (some centres not stated), the Potency entry in test [1] and in test [2] was “inactive” throughout.
Take `CC1(C)[C@@H](O)C[C@H]2[C@](C)(O)[C@@H]3CC[C@H]4[C@@H](O)[C@@]3(C[C@@H](O)[C@@]21O)C[C@@]4(C)O`: the Potency result in [1] and in [2] was “inactive” in each case.
Turning to `CC1=C2CC3C(CC=C4C[C@@H](O)CC[C@@]43C)[C@@H]2CC[C@]12O[C@@H]1C[C@H](C)CN[C@H]1[C@H]2C` (some centres not stated), the Potency entry in test [1] and in [2] was “inactive” in each case.
With `O=C1CSC(c2ccccc2Cl)c2cc(Cl)ccc2N1` (configuration not stated), the Potency result in [1] and in test [2] was “inactive” each time.
For `C/C=C1/C[N@@+]2(C)CC[C@]34C(=C(C=O)[C@H]1C[C@H]32)Nc1ccccc14`, the Potency entry in [1] and in test [2] was “inactive” throughout.
As to `CC[C@H](Oc1ccc(Cl)cc1)C(=O)OC1C[C@H]2CC[C@@H](C1)N2C` (some centres not stated), the Potency in [4] was > 46 µM (inactive); in test [5], > 46 µM (inactive); in test [7], 6.3 nM (active); in test [8], 15.8 nM (active). In addition, the compound was called inactive in [6]. Also, the activity change, negative = inhibition in test [9] (at 57.5 µM (top of the series)) is -0.561% (inactive). Further, the max response was 16.1% in test [9] (measured here: cell count channel max response), 28.8% in test [9] (measured here: lipid channel max response) and 3.6% (inactive) in test [3]. Moreover, the Potency entry in test [10], in test [11] and in test [1] was “inactive” each time.
For the compound `C[C@]12CC[C@H]3[C@@H](C[C@H](F)C4=CC(=O)CC[C@@]43C)[C@@H]1CC[C@@H]2O`, the Potency result in test [1] and in test [2] was “inactive” throughout.
Consider `Cn1c2c(c3ccccc31)CCNCC2`, for which the Potency entry in [12] and in [1] was “inactive” in each case. Further, in test [3], the max response is 24.2% (inactive).
For the compound `CCCCC[C@@H](/C=C/C=C\CCCCCCCC(=O)O)OO`, the activity change, negative = inhibition was 3.22% [at 0.59 µM] (inactive) in test [1] and -19.4% [at 0.478 µM] (inactive) in test [2].
On the same counts, the results for `CC[C@H](C)[C@H](NC(=O)[C@H](CCCN=C(N)N)NC(=O)[C@H](CCCN=C(N)N)NC(=O)[C@H](CC(C)C)NC(=O)[C@H](Cc1ccccc1)NC(=O)CNC(=O)CNC(=O)[C@@H](N)Cc1ccc(O)cc1)C(=O)N[C@@H](CCCN=C(N)N)C(=O)N1CCC[C@H]1C(=O)N[C@@H](CCCCN)C(=O)N[C@@H](CC(C)C)C(=O)N[C@@H](CCCCN)C(=O)O` are 3.59% [at 6.83 µM] (inactive) and -25.4% [at 3.88 µM] (inactive).
On the same counts, the results for `CCCCCCCCCCCCCCCC(=O)OC[C@H](COP(=O)([O-])OCC[N+](C)(C)C)OC(C)=O` are 9.56% [at 6.83 µM] (inactive) and -14.9% [at 3.88 µM] (inactive).
On the same counts, the results for `CCCCC/C=C\C=C\[C@H](CCCCCCCC(=O)O)OO` are -1.43% [at 0.59 µM] (inactive) and -24.7% [at 0.478 µM] (inactive).
Take `CC(Cc1cccc(C(F)(F)F)c1)NCCCc1ccccc1` (configuration not stated): the Potency entry in test [1] and in [2] was “inactive” throughout.

Source of the values: PubChem BioAssay (NCATS).
